CYP2C9 act: CYP2C9 (human) activation. P11712. recombinant CYP2C9, luciferin-H conversion, luminescence; hits give high values; factor 1 = untreated enzyme, 0 = blocked. activation factor at 5 µM. actives 1.4% (n = 96,000). AID 1024;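 active = activation factor of 2 or more for CYP2C9 at a 5 µM dose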;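 also: 0 = sulfaphenazole-blocked wells and 1 = vehicle-only wells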
CD11b adhes inh: inhibitors of human CD11b/CD18 binding to fibrinogen; P05107+P11215; K562 CD11b/CD18 adhesion to fibrinogen, ATPlite luminescence; Mn2+ added to activate the integrin; inhibition, % at 10 µM; actives 0.54% (n = 93,000); AID 1497;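 active = primary inhibition of 50% or more at 10 µM, then 40% or more on retest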
Mac1 fbg enh: increases human CD11b/CD18 adhesion to fibrinogen | actives 0.07% (n = 93,000) | P05107+P11215 | activation, % at 10 µM | AID 1499 | K562 CD11b/CD18 adhesion to fibrinogen, ATPlite luminescence;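 active = 10 µM primary screen giving 50% or more activity, confirmed by 40% or more on retest at that dose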
CYP2C19 activ: activators of human cytochrome P450 2C19; 96,000 tested, under 10 active; P33261; recombinant CYP2C19, luciferin-H EGE luminescence; hits give high values; 0 = fully inhibited enzyme, 1 = untreated enzyme; activation factor at 5 µM; AID 1025;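 active = activation factor of at least 2 at 5 µM in the primary screen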;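 also: 0 = wells with 2.5 mM tranylcypromine and 1 = vehicle-only wells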
CYP2C9 inhib: blocks human cytochrome P450 2C9; CYP2C9 Supersomes, luciferin-H conversion, luminescence; inhibition, % at 5 µM; actives 20% (n = 96,000);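 active = blocking of liver enzyme CYP2C9 beyond about 50% at 5 µM, limit read from the data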
CYP2C19 inh: inhibitors of human CYP2C19 | actives 21% (n = 96,000) | AID 778 | P33261 | inhibition, % at 5 µM | CYP2C19 Supersomes, luciferin-H EGE luminescence, 30 min;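 active = CYP2C19 inhibition above a set limit at 5 µM in the primary screen, cut at about 50% in these data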;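 also: plate controls were negative control wells for no effect and 2.5 mM tranylcypromine positive control for full effect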
* hit, by the source's call; / = no result given. Hits are enriched below; roughly 28% of the tested compounds scored in any of these assays.

SMILES	CYP2C9 act	CD11b adhes inh	Mac1 fbg enh	CYP2C19 activ	CYP2C9 inhib	CYP2C19 inh
COc1ccc(Cl)cc1N(CC(=O)N1CCN(Cc2ccccc2)CC1)S(C)(=O)=O	0.9	3	0	0.5	12	55*
Cc1cc(C)c(S(=O)(=O)N(C)CC(N)=O)c(C)c1	1.4	/	1	1.1	-38	-10
CSc1nnc(Cn2c(=O)sc3ccccc32)n1-c1cccc(Cl)c1	0.7	3	-3	0.9	32	9
Cc1ccc2nc(N3CCN(C(=O)c4cccs4)CC3)c(C#N)cc2c1	0.6	18	0	0.7	41	30
CCN(CC)S(=O)(=O)c1cccc(-c2nnc(SCCOc3ccccc3)o2)c1	1.4	35	-6	0.1	-38	94*
Cc1cc(N)ccc1-n1c(C)ccc1C	0.6	23	21	0.5	36	53*
COc1cccc(C2=NOC(C(=O)NCc3ccccc3)C2)c1 (configuration not stated)	1.2	31	-2	0.5	-24	50*
O=C(O)CCC(=O)N1CCc2cc(S(=O)(=O)N3CC=C(c4ccccc4)CC3)ccc21	0.9	10	-4	1	12	-2
CCOc1ccc(-n2c(SCC(=O)Nc3ccccc3C)n[nH]c2=O)cc1	1.2	-19	2	0.8	-24	20
Cc1ccc(N(CC(=O)Nc2ccc3c(c2)OCCO3)S(=O)(=O)c2c(C)noc2C)cc1	0.8	-18	-4	1	24	-4
Cc1ccc(CN2CCN(c3ccccn3)CC2)s1	0.5	2	-4	0.1	50*	90*
Clc1cc(Br)ccc1OCCOCCN1CCOCC1	1	6	-5	0.2	-2	81*
O=C(Nc1nncs1)C1c2ccccc2Oc2ccccc21	0.7	-3	-2	0.5	34	54*
Cc1cc(Cl)ccc1OC(C)c1nnc(N)s1 (configuration not stated)	1	6	0	0.4	-1	61*
CS(=O)(=O)Nc1ccc2c3c(cccc13)CC2	2.5*	-25	-3	1	-147	4
CCNc1nc(N)nc(Oc2ccc(OCCOc3ccccc3)nn2)n1	1	-9	0	1	-1	0
COCCn1c(-c2cc(OC)c(OC)c(OC)c2)nc2oc3ccccc3c(=O)c2c1=O	1.2	-11	-1	1.1	-25	-15
COc1ccc(OCCn2c(NC(=O)c3ccco3)nc3ccccc32)cc1	0.9	-1	-3	1	7	2
O=C(C[n+]1cccc(NC(=O)c2ccccc2)c1)c1ccc(NC(=O)c2ccccc2)cc1	1	/	/	0.9	4	13
O=C(CSc1ccc(-c2ccco2)nn1)NCc1ccccc1Cl	/	-8	29	/	/	/
COc1cc(CNCCSc2nnnn2C)cc(Br)c1OCc1ccc(F)cc1	0.8	24	2	0.2	18	76*
Cc1cc2c(c(C)nn2-c2ccccc2)c(=O)o1	0.6	-16	0	0.4	39	56*
CCOc1ccc(NC(=O)CN(c2ccc(OC)cc2)S(C)(=O)=O)cc1	0.5	-3	4	0.8	49	25
Cc1cccc(NC(=O)c2cc3n(n2)C(C(F)(F)F)CC(c2ccc4c(c2)OCO4)N3)c1 (configuration not stated)	0.1	-26	24	0.6	87*	39
CC1=NOC(=O)/C1=C\c1ccc(-c2cc(Cl)ccc2Cl)o1	1	30	-6	0.4	4	60*
SMILES	CYP2C9 act	CD11b adhes inh	Mac1 fbg enh	CYP2C19 activ	CYP2C9 inhib	CYP2C19 inh
CCC(c1nnc(SCC(=O)Nc2ccc(Cl)cc2C(F)(F)F)n1C1CCCCC1)N(C)C (configuration not stated)	/	-3	-2	/	/	/
O=C(COc1ccc(Cl)cc1Cl)NC(=S)N1CCCc2ccccc21	0.4	70	-4	0.4	62*	60*
Brc1c(CSc2nc3ccccc3o2)nc2ncccn12	1.3	-2	0	0.4	-31	64*
O=C(c1ccc(=O)n(Cc2ccc(Cl)c(Cl)c2)c1)N1CCOCC1	0.8	/	/	0.6	24	38
CCOC(=O)c1oc2ccccc2c1CSc1nnc(-c2ccco2)o1	0.3	18	-2	0.9	69*	14
CCN1C(=O)c2ccccc2S(=O)(=O)c2ccc(C(=O)NCc3cccnc3)cc21	0	-4	-2	0.4	98*	58*
Cc1ccc(OCc2nnc(SCc3nc4ccccc4[nH]3)n2Cc2ccco2)cc1	0.4	69	-8	0.8	65*	19
CCC(CC)C(=O)NCCc1cc2ccc(OC)cc2[nH]c1=O	0.9	/	/	1	9	2
O=C(COC(=O)CSc1ccc2ccccc2c1)NC1CCCC1	/	8	4	/	/	/
Cc1ccc(S(=O)(=O)N2CCCC2C(=O)O)cc1 (configuration not stated)	1.2	12	-6	1.1	-22	-6
O=C(CSc1cccc2cccnc12)NCc1ccco1	1.5	/	/	0.9	-47	6
CCOC(=O)c1csc(NC(=O)CSc2nnnn2-c2ccc(OC)cc2)n1	1.2	-7	-5	1.2	-16	-16
COc1ccc(-c2cc(-c3cccs3)c(C#N)c(SCC(=O)NCc3ccccc3OC)n2)cc1	0.6	/	/	0.8	40	17
CCOC(=O)c1c(C)oc2ccc(O)c(CN(C)C)c12	1	-4	-1	1	3	2
CCn1c(/C=C/N(C)c2ccccc2)[n+](CC)c2ccc(Cl)cc21	0.8	19	-4	1	16	2
CC(=NC1CCCCC1)C1=C(O)c2ccccc2C1=O	0.1	18	-5	0.1	86*	87*
COC(=O)C(NC(=O)c1ccccc1Cl)(Nc1ncc(S(=O)(=O)c2ccc([N+](=O)[O-])cc2)s1)C(F)(F)F (configuration not stated)	0.1	5	3	1	87*	3
CC1=C(C(=O)OC2CCCCC2)C(c2ccco2)C2=C(CC(C)(C)CC2=O)N1 (configuration not stated)	1	-3	4	1	3	1
O=C(c1ccc2c(c1)OCO2)N(CC1CCCO1)C1(C(=O)NC2CCCC2)CCCCC1 (configuration not stated)	0.5	-4	-2	0.5	55*	51*
N#Cc1cc(C#N)c(N2CCN(c3ccccn3)CC2)nc1N	0.6	/	/	0.3	44	65*
C/C(Cn1nc([N+](=O)[O-])cc1C)=N\NC(=O)COc1c(Cl)cc(Cl)cc1Cl	/	10	12	/	/	/
Cc1ccc(NC(=O)C2CCCN(S(=O)(=O)c3cnc[nH]3)C2)c(Br)c1 (configuration not stated)	0.1	5	-2	0.1	95*	93*

Source: PubChem BioAssay
